Results: PubChem BioAssay AID1159580 (chemical genetic matrix, 2015)
Among all 5,500 compounds or so, about 2,000 (36%) were called active. Another 18% or so got no clear call; they are omitted. No stated cut-off is given here; in the data, active means normalized growth mostly below about 0.91 (no sharp cut-off); inconclusive means no clear call, values can overlap the other calls; inactive means mostly above about 0.92. The list shows a part of the results.

Test: chemical genetic growth profiling, strain panel (AID 1159580);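 further: tested at 20 µM; growth read once vehicle control cultures reached saturation at 30 °C; 1 = growth at the plate median or of vehicle wells; lower values mean less growth of the strain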
Conditions: growth OD

Measured: normalized growth

O=C1CN(/N=C\c2ccc([N+](=O)[O-])o2)C(=O)N1
active: S. cerevisiae deletion strains, locus YMR058W, strain fet3, hits give low values 0.898 | S. cerevisiae deletion strains, locus YNL250W, strain rad50, hits give low values 0.877
inactive: S. cerevisiae deletion strains, locus YJR075W, strain HOC1, hits give low values 0.986 | S. cerevisiae deletion strains, locus YKL009W, strain mrt4, hits give low values 0.967 | S. cerevisiae deletion strains, locus YKL068W, hits give low values 1 | S. cerevisiae deletion strains, locus YKL085W, strain MDH1 (second series), hits give low values 0.991 | S. cerevisiae deletion strains, locus YKL085W, strain MDH1, hits give low values 0.991 | S. cerevisiae deletion strains, locus YKL160W, strain elf1, hits give low values 0.985 | S. cerevisiae deletion strains, locus YKL190W, strain CNB1, hits give low values 0.996 | S. cerevisiae deletion strains, locus YKR001C, strain vps1, hits give low values 0.965 | S. cerevisiae deletion strains, locus YKR026C, strain gcn3, hits give low values 0.979 | S. cerevisiae deletion strains, locus YKR091W, strain srl3, hits give low values 0.979 | S. cerevisiae deletion strains, locus YLL001W, strain dnm1, hits give low values 1 | S. cerevisiae deletion strains, locus YLL026W, hits give low values 0.992 | S. cerevisiae deletion strains, locus YLL041C, strain sdh2, hits give low values 0.978 | S. cerevisiae deletion strains, locus YLR027C, strain aat2, hits give low values 0.975 | S. cerevisiae deletion strains, locus YLR039C, strain RIC1, hits give low values 0.983 | S. cerevisiae deletion strains, locus YLR058C, strain SHM2, hits give low values 1.01 | S. cerevisiae deletion strains, locus YLR102C, strain apc9, hits give low values 0.993 | S. cerevisiae deletion strains, locus YLR113W, strain HOG1, hits give low values 0.968 | S. cerevisiae deletion strains, locus YLR221C, strain rsa3, hits give low values 0.976 | S. cerevisiae deletion strains, locus YLR258W, strain gsy2, hits give low values 0.975 | S. cerevisiae deletion strains, locus YLR262C, strain YPT6 (second series), hits give low values 0.976 | S. cerevisiae deletion strains, locus YLR262C, strain YPT6, hits give low values 1.04 | S. cerevisiae deletion strains, locus YLR268W, strain sec22, hits give low values 0.996 | S. cerevisiae deletion strains, locus YLR320W, strain mms22, hits give low values 0.935 | S. cerevisiae deletion strains, locus YLR330W, strain CHS5, hits give low values 1 | S. cerevisiae deletion strains, locus YLR342W, strain FKS1 (second series), hits give low values 0.983 | S. cerevisiae deletion strains, locus YLR342W, strain FKS1, hits give low values 0.979 | S. cerevisiae deletion strains, locus YLR357W, strain rsc2, hits give low values 0.954 | S. cerevisiae deletion strains, locus YLR370C, strain arc18, hits give low values 0.985 | S. cerevisiae deletion strains, locus YLR371W, strain rom2, hits give low values 1.01 | S. cerevisiae deletion strains, locus YLR384C, strain iki3, hits give low values 0.986 | S. cerevisiae deletion strains, locus YLR418C, strain cdc73, hits give low values 0.885 | S. cerevisiae deletion strains, locus YML016C, strain PPZ1, hits give low values 0.998 | S. cerevisiae deletion strains, locus YML032C, strain rad52, hits give low values 0.929 | S. cerevisiae deletion strains, locus YML120C, strain ndi1, hits give low values 0.982 | S. cerevisiae deletion strains, locus YML124C, strain tub3, hits give low values 0.991 | S. cerevisiae deletion strains, locus YMR078C, strain ctf18, hits give low values 0.989 | S. cerevisiae deletion strains, locus YMR125W, strain sto1, hits give low values 0.943 | S. cerevisiae deletion strains, locus YMR129W, hits give low values 0.965 | S. cerevisiae deletion strains, locus YMR205C, strain PFK2, hits give low values 0.993 | S. cerevisiae deletion strains, locus YMR223W, strain ubp8, hits give low values 0.949 | S. cerevisiae deletion strains, locus YMR231W, strain pep5, hits give low values 0.985 | S. cerevisiae deletion strains, locus YMR263W, strain SAP30, hits give low values 0.977 | S. cerevisiae deletion strains, locus YMR307W, strain GAS1, hits give low values 0.973 | S. cerevisiae deletion strains, locus YNL067W, strain RPL9B, hits give low values 0.982 | S. cerevisiae deletion strains, locus YNL071W, strain lat1, hits give low values 0.959 | S. cerevisiae deletion strains, locus YNL128W, strain TEP1, hits give low values 0.974 | S. cerevisiae deletion strains, locus YNL153C, strain GIM3, hits give low values 0.966 | S. cerevisiae deletion strains, locus YNL183C, strain NPR1, hits give low values 0.879 | S. cerevisiae deletion strains, locus YNL209W, strain ssb2, hits give low values 0.975 | S. cerevisiae deletion strains, locus YNL233W, strain BNI4, hits give low values 0.995 | S. cerevisiae deletion strains, locus YNL248C, strain rpa49, hits give low values 0.923 | S. cerevisiae deletion strains, locus YNL271C, strain bni1, hits give low values 0.998 | S. cerevisiae deletion strains, locus YNL298W, strain CLA4, hits give low values 0.991 | S. cerevisiae deletion strains, locus YNL307C, strain MCK1, hits give low values 0.952 | S. cerevisiae deletion strains, locus YNL322C, strain KRE1 (second series), hits give low values 0.98 | S. cerevisiae deletion strains, locus YNL322C, strain KRE1, hits give low values 1.01 | S. cerevisiae deletion strains, locus YNR049C, strain mso1, hits give low values 0.984 | S. cerevisiae deletion strains, locus YNR052C, strain pop2, hits give low values 0.998 | S. cerevisiae deletion strains, locus YOL006C, strain TOP1, hits give low values 1.03 | S. cerevisiae deletion strains, locus YOL012C, strain htz1 0.88 | S. cerevisiae deletion strains, locus YOL147C, strain pex11, hits give low values 0.999 | S. cerevisiae deletion strains, locus YOR001W, strain rrp6, hits give low values 0.977 | S. cerevisiae deletion strains, locus YOR061W, strain CKA2, hits give low values 0.998 | S. cerevisiae deletion strains, locus YOR069W, strain VPS5, hits give low values 0.999 | S. cerevisiae deletion strains, locus YOR070C, strain gyp1, hits give low values 0.98 | S. cerevisiae deletion strains, locus YOR080W, strain dia2, hits give low values 0.983 | S. cerevisiae deletion strains, locus YOR083W, strain WHI5, hits give low values 1 | S. cerevisiae deletion strains, locus YOR106W, strain vam3, hits give low values 0.969 | S. cerevisiae deletion strains, locus YOR136W, strain idh2, hits give low values 0.983 | S. cerevisiae deletion strains, locus YOR144C, strain elg1, hits give low values 1.02 | S. cerevisiae deletion strains, locus YOR184W, strain ser1, hits give low values 0.932 | S. cerevisiae deletion strains, locus YOR231W, strain MKK1, hits give low values 0.889 | S. cerevisiae deletion strains, locus YOR265W, strain rbl2, hits give low values 0.979 | S. cerevisiae deletion strains, locus YOR270C, strain vph1, hits give low values 0.874 | S. cerevisiae deletion strains, locus YOR290C, strain snf2, hits give low values 0.961 | S. cerevisiae deletion strains, locus YOR316C, strain cot1, hits give low values 0.999 | S. cerevisiae deletion strains, locus YPL051W, strain arl3, hits give low values 0.979 | S. cerevisiae deletion strains, locus YPL055C, strain LGE1, hits give low values 0.97 | S. cerevisiae deletion strains, locus YPL078C, strain atp4, hits give low values 0.956 | S. cerevisiae deletion strains, locus YPL106C, strain sse1, hits give low values 0.964 | S. cerevisiae deletion strains, locus YPL240C, strain hsp82, hits give low values 0.974 | S. cerevisiae deletion strains, locus YPL241C, strain CIN2, hits give low values 0.996 | S. cerevisiae deletion strains, locus YPL256C, strain CLN2, hits give low values 0.956 | S. cerevisiae deletion strains, locus YPR119W, strain clb2, hits give low values 1 | S. cerevisiae deletion strains, locus YPR141C, strain kar3, hits give low values 1.01 | S. cerevisiae deletion strains, locus YPR163C, strain tif3, hits give low values 1 | S. cerevisiae deletion strains, locus YPR167C, strain met16, hits give low values 1 | S. cerevisiae deletion strains, strain wtn01, hits give low values 0.99 | S. cerevisiae strains, strain wild type, hits give low values 0.997
